What all share (test): PBM binding z-score (relative to random genomic background probes); higher = stronger binding; sequences stand for … in GC…GCGATTGACAGCGTAGAATGAAGG
Test [1] deals with RARb homodimer (NR concentration 270 nM). The gist of the method:
(§1)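 Binding z-scores take random background probes as their reference. They come from custom Agilent 4×180K protein-binding microarrays incubated 1 h with ligand-free nuclear receptor dimers, with antibodies against each partner (one per run) detecting binding. Scanned fluorescence was regression-normalized.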

Test [2] concerns RARg:RXRa (NR concentration 270 nM, RXRa partner concentration 90 nM). Summed up:
as §1

Test [3] has as its system RARg homodimer (NR concentration 270 nM). Summed up: as §1
The test system of test [4] is RXRa DBDmut IVT, anti-RXR (DBD mutation: RXRa K156A/R161A, NR concentration 90 nM). Summed up:
as §1

The subject of test [5] is RXRa homodimer (NR concentration 180 nM). The gist of the method:
as §1

Test [6] relates to THRa:RXRa (NR concentration 90 nM, RXRa partner concentration 90 nM). Summed up: as §1
The subject of test [7] is THRa homodimer (NR concentration 90 nM). The gist of the method:
as §1

Test [8] deals with VDR homodimer (NR concentration 270 nM). The gist of the method: as §1

Regarding GATACAGGGTCAGCTAGAGGCCCGAGTATGGAAA, the PBM binding z-score in test [1] was 2.47; in test [2], 4.74; in test [3], 3.86; in test [4] it was 1.21; in test [5] it was 4.25; in test [6], 2.49. Moreover, the PBM binding z-score in test [7] turned out to be 0.0608; in test [8] it was 0.402.
Take AGAACGAGGGCAATAAGTTGATAGCACGGGTGGC: the PBM binding z-score in test [1] was 1.11; in test [2], 1.23; in test [3] it was 1.56; in test [4], 1.9; in test [5] it was 0.767; in test [6], 0.873. Further, the PBM binding z-score in test [7] was -0.185; in test [8], 2.26.
With ACTCGGAAGACAAAGGTCAGAGCTACGCCAGTGA, the PBM binding z-score in test [1] is 4.33; in test [2] it was 4.5; in test [3], 4.21; in test [4] it was 0.211; in test [5], 4.56; in test [6], 2.57. For the same sequence, the values for the PBM binding z-score in test [7] and in test [8] were 0.0345 and 0.445, respectively.
Turning to ACTAGCAGGCCTAGTTTGGGTCACTCAAACAAAG, the PBM binding z-score in test [1] was 1.42; in test [2], 0.276; in test [3], 0.565; in test [4], -0.626; in test [5], 0.395; in test [6] it was 1.91. Moreover, the PBM binding z-score in test [7] came out at 0.883; in test [8] it was 0.0469.
As to TCAGACAGGTGAAGGCAACTCAGGTACGCAGTCG, the PBM binding z-score in test [1] worked out at 0.466; in test [2], 0.17; in test [3], 0.317; in test [4], 0.993; in test [5], 0.955; in test [6], 0.99. The PBM binding z-score was -0.0896 in test [7] and -0.101 in test [8].
As to TCATATAGGTAAAGGGTGAAAGTCGGTGTGGTAA, the PBM binding z-score in test [1] amounted to 1.59; in test [2], 1.09; in test [3] it was 0.514; in test [4] it was 1.84; in test [5] it was 2.24; in test [6], 1.19. In addition, the results for the PBM binding z-score in test [7] and in test [8] were 0.771 and 0.649, respectively.
Regarding ACTCGGAGGACAAAGGTCAAAGCTACGCCAGTGA, the PBM binding z-score in test [1] is 5.02; in test [2] it was 7.08; in test [3] it was 6.07; in test [4] it was 1.75; in test [5], 6.78; in test [6], 4.03. The figures for the PBM binding z-score in test [7] and in test [8] were 0.972 and 2.28, respectively.

Values taken from the supplement of paper PMC6555819.
